Results published in publication PMC5540273 (PLoS ONE, 2017).

Key:
Conditions in all cases: concentration: 1 μM, replicates: in singlicate; n = 1
[1] = test system: MTOR
[2] = test system: MUSK
[3] = test system: MYLK2
[4] = test system: MYLK4
[5] = test system: MYLK
[6] = test system: MYO3A
[7] = test system: MYO3B
[8] = test system: T1, NDR1
T1 construct: gene STK38

[9] = test system: NDR2
[10] = test system: NEK10
[11] = test system: NEK11
[12] = test system: NEK1
[13] = test system: NEK2
[14] = test system: NEK3
[15] = test system: NEK4
[16] = test system: NEK5
[17] = test system: NEK6
[18] = test system: NEK7
[19] = test system: NEK9
[20] = test system: T2, NIK
T2 construct: gene MAP3K14
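Also: KINOMEscan kinase panel screen.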

## Cc1cccc(Nc2nc(NCCN)ncc2C(N)=O)c1 [GSK1292139]
[1]
  %Inh: 12%
[2]
  %Inh: 6%
[3]
  %Inh: 5%
[4]
  %Inh: 94.3%
[5]
  %Inh: 8%
[6]
  %Inh: 5%
[7]
  %Inh: 0%
[8]
  %Inh: 21%
[9]
  %Inh: 25%
[10]
  %Inh: 47%
[11]
  %Inh: 3%
[12]
  %Inh: 0%
[13]
  %Inh: 0%
[14]
  %Inh: 31%
[15]
  %Inh: 29%
[16]
  %Inh: 47%
[17]
  %Inh: 0%
[18]
  %Inh: 0%
[19]
  %Inh: 18%
[20]
  %Inh: 0%

## O=C(O)C(F)(F)F.O=c1[nH]ccc2nc(N[C@@H]3CCNC3)nc(Nc3ccc4c(c3)S(=O)(=O)CC4)c12 [GSK2181306]
[1]
  %Inh: 1%
[2]
  %Inh: 0%
[3]
  %Inh: 78%
[4]
  %Inh: 60%
[5]
  %Inh: 98.1%
[6]
  %Inh: 74%
[7]
  %Inh: 4%
[8]
  %Inh: 89%
[9]
  %Inh: 89%
[10]
  %Inh: 95.3%
[11]
  %Inh: 0%
[12]
  %Inh: 6%
[13]
  %Inh: 46%
[14]
  %Inh: 8%
[15]
  %Inh: 16%
[16]
  %Inh: 0%
[17]
  %Inh: 3%
[18]
  %Inh: 5%
[19]
  %Inh: 19%
[20]
  %Inh: 77%

## CC(=O)Nc1cn2nc(Oc3cccc(NC(=O)c4cccc(C(F)(F)F)c4)c3)ccc2n1
[1]
  %Inh: 11%
[2]
  %Inh: 21%
[3]
  %Inh: 0%
[4]
  %Inh: 3%
[5]
  %Inh: 44%
[6]
  %Inh: 5%
[7]
  %Inh: 9%
[8]
  %Inh: 8%
[9]
  %Inh: 0%
[10]
  %Inh: 0%
[11]
  %Inh: 0%
[12]
  %Inh: 0%
[13]
  %Inh: 0%
[14]
  %Inh: 8%
[15]
  %Inh: 0%
[16]
  %Inh: 8%
[17]
  %Inh: 3%
[18]
  %Inh: 0%
[19]
  %Inh: 0%
[20]
  %Inh: 0%

## c1ccc(Oc2ccc(Nc3ccnc4cc(-c5ccc(CN6CCCCC6)o5)ccc34)cc2)nc1 [GW567143]
[1]
  %Inh: 2%
[2]
  %Inh: 24%
[3]
  %Inh: 0%
[4]
  %Inh: 0%
[5]
  %Inh: 0%
[6]
  %Inh: 0%
[7]
  %Inh: 14%
[8]
  %Inh: 0%
[9]
  %Inh: 0%
[10]
  %Inh: 1%
[11]
  %Inh: 0%
[12]
  %Inh: 0%
[13]
  %Inh: 0%
[14]
  %Inh: 0%
[15]
  %Inh: 25%
[16]
  %Inh: 0%
[17]
  %Inh: 0%
[18]
  %Inh: 0%
[19]
  %Inh: 2%
[20]
  %Inh: 6%

## CN(c1ccc(NC(=O)N2CCN(CCCN3CCOCC3)CC2)cc1)c1ccnc(Nc2ccc(CS(C)(=O)=O)cc2)n1.Cl [GW830899]
[1]
  %Inh: 0%
[2]
  %Inh: 12%
[3]
  %Inh: 9%
[4]
  %Inh: 1%
[5]
  %Inh: 0%
[6]
  %Inh: 0%
[7]
  %Inh: 0%
[8]
  %Inh: 3%
[9]
  %Inh: 0%
[10]
  %Inh: 0%
[11]
  %Inh: 0%
[12]
  %Inh: 0%
[13]
  %Inh: 14%
[14]
  %Inh: 9%
[15]
  %Inh: 0%
[16]
  %Inh: 3%
[17]
  %Inh: 14%
[18]
  %Inh: 0%
[19]
  %Inh: 0%
[20]
  %Inh: 0%

## CN(c1ccc(NC(=O)Nc2cccc(Cl)c2)cc1)c1ccnc(N)n1.Cl [GW830707]
[1]
  %Inh: 13%
[2]
  %Inh: 72%
[3]
  %Inh: 0%
[4]
  %Inh: 6%
[5]
  %Inh: 0%
[6]
  %Inh: 3%
[7]
  %Inh: 36%
[8]
  %Inh: 10%
[9]
  %Inh: 25%
[10]
  %Inh: 1%
[11]
  %Inh: 28%
[12]
  %Inh: 0%
[13]
  %Inh: 16%
[14]
  %Inh: 0%
[15]
  %Inh: 0%
[16]
  %Inh: 7%
[17]
  %Inh: 14%
[18]
  %Inh: 0%
[19]
  %Inh: 3%
[20]
  %Inh: 9%

## CN1CCN(Cc2ccc(NC(=O)Nc3ccc(N(C)c4ccnc(Nc5ccc(CS(C)(=O)=O)cc5)n4)cc3)cc2)CC1.Cl [GW827654]
[1]
  %Inh: 0%
[2]
  %Inh: 98.8%
[3]
  %Inh: 61%
[4]
  %Inh: 18%
[5]
  %Inh: 45%
[6]
  %Inh: 99.1%
[7]
  %Inh: 0%
[8]
  %Inh: 0%
[9]
  %Inh: 0%
[10]
  %Inh: 28%
[11]
  %Inh: 19%
[12]
  %Inh: 45%
[13]
  %Inh: 0%
[14]
  %Inh: 16%
[15]
  %Inh: 24%
[16]
  %Inh: 98.3%
[17]
  %Inh: 3%
[18]
  %Inh: 30%
[19]
  %Inh: 49%
[20]
  %Inh: 0%

## CN(C)c1ncnc2nc[nH]c12 [SKF-31736]
[1]
  %Inh: 54%
[2]
  %Inh: 14%
[3]
  %Inh: 0%
[4]
  %Inh: 30%
[5]
  %Inh: 0%
[6]
  %Inh: 0%
[7]
  %Inh: 0%
[8]
  %Inh: 35%
[9]
  %Inh: 24%
[10]
  %Inh: 21%
[11]
  %Inh: 0%
[12]
  %Inh: 0%
[13]
  %Inh: 0%
[14]
  %Inh: 41%
[15]
  %Inh: 0%
[16]
  %Inh: 12%
[17]
  %Inh: 0%
[18]
  %Inh: 0%
[19]
  %Inh: 0%
[20]
  %Inh: 51%

## CCNC(=O)/C=C/c1n[nH]c2cc(Sc3ccccc3C(=O)NC)ccc12
[1]
  %Inh: 14%
[2]
  %Inh: 32%
[3]
  %Inh: 3%
[4]
  %Inh: 20%
[5]
  %Inh: 11%
[6]
  %Inh: 8%
[7]
  %Inh: 0%
[8]
  %Inh: 25%
[9]
  %Inh: 18%
[10]
  %Inh: 24%
[11]
  %Inh: 0%
[12]
  %Inh: 0%
[13]
  %Inh: 0%
[14]
  %Inh: 26%
[15]
  %Inh: 0%
[16]
  %Inh: 5%
[17]
  %Inh: 38%
[18]
  %Inh: 0%
[19]
  %Inh: 0%
[20]
  %Inh: 0%

## Fc1cc(Cl)ccc1Nc1ccnc2cc(-c3ccc(CN4CCSCC4)o3)ccc12 [GW560106]
[1]
  %Inh: 6%
[2]
  %Inh: 0%
[3]
  %Inh: 13%
[4]
  %Inh: 0%
[5]
  %Inh: 38%
[6]
  %Inh: 38%
[7]
  %Inh: 0%
[8]
  %Inh: 12%
[9]
  %Inh: 31%
[10]
  %Inh: 15%
[11]
  %Inh: 22%
[12]
  %Inh: 0%
[13]
  %Inh: 1%
[14]
  %Inh: 5%
[15]
  %Inh: 0%
[16]
  %Inh: 9%
[17]
  %Inh: 0%
[18]
  %Inh: 0%
[19]
  %Inh: 5%
[20]
  %Inh: 28%
